Our source for the binding signal values is PMC7862700, “An all-to-all approach to the identification of sequence-specific readers for epigenetic DNA modifications on cytosine”.

Assay in all cases: DAPPL (digital affinity profiling via proximity ligation, sequencing); 10 mM Tris-HCl pH 7.5, 50 mM NaCl, 1 mM DTT, 4% glycerol, room temperature, 30 min; GST-TFs on glutathione beads, 16-mer random dsDNA library, 0.1% formaldehyde crosslink after washing; high values mean tight binding
Holding throughout (conditions): protein: recombinant; tags: N-terminal GST; dsDNA, one strand shown

Assay [1] deals with T1, FLI1 (Homo sapiens, UniProt Q01543 1-452).
T1 sequence: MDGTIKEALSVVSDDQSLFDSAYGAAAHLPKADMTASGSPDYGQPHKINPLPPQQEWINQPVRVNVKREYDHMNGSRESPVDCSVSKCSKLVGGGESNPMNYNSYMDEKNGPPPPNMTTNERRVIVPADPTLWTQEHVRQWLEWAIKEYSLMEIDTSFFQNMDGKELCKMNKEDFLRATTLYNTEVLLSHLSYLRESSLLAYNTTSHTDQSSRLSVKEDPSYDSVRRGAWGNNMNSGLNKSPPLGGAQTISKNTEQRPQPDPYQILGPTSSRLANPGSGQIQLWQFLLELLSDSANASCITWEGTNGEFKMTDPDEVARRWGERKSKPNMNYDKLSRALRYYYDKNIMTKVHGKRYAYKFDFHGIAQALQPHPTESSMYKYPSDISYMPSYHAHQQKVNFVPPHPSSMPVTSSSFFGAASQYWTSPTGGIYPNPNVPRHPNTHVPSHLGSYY
In outline: (§1)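 Sequencing on an Illumina NextSeq500 followed washing, crosslinking with 0.1% formaldehyde, proximity ligation (BsaI/T4 ligase, 1 h, 37 °C) and PCR amplification of pools that had been incubated for 30 min at room temperature with 200 nmole of a random double-stranded 16-mer DNA library in Tris/NaCl/DTT/glycerol buffer. Each pool held DNA-barcoded human transcription factors, expressed in yeast as GST fusions and captured on glutathione beads, plus a tag-only sample. Binding signal is a hexamer's read frequency for a factor divided by its frequency in the tag-only sample.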

Assay [2] deals with T2, ELK1 (Homo sapiens, UniProt P19419 1-428).
T2 sequence: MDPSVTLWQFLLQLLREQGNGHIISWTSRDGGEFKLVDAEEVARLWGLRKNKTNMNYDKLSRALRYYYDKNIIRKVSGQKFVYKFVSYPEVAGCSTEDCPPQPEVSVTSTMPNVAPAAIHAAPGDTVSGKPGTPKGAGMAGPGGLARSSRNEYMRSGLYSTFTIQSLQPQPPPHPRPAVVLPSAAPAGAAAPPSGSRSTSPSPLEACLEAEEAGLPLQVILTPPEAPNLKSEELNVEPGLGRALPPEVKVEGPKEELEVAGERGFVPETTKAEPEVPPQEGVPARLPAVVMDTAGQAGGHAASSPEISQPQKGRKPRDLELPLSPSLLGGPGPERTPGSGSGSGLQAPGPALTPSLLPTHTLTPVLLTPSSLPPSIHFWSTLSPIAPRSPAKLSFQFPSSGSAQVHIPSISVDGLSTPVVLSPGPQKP
The gist of the method:
as §1

In assay [3] the target is T3, GABPA (Homo sapiens, UniProt Q06546 1-454).
T3 sequence: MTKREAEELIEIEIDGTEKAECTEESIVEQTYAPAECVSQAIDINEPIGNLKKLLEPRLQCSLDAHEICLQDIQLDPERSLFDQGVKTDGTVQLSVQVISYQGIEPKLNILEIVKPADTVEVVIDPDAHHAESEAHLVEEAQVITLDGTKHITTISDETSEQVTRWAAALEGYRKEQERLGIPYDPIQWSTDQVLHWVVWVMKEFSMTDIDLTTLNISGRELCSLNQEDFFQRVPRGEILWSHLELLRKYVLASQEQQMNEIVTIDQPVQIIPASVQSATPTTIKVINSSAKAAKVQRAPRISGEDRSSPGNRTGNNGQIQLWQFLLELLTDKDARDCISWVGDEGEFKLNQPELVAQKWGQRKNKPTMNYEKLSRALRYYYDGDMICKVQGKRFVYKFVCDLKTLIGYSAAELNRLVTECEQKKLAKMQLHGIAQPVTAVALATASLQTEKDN
The gist of the method: as §1

The target of assay [4] is T4, EHF (Homo sapiens, UniProt Q9NZC4 1-300).
T4 sequence: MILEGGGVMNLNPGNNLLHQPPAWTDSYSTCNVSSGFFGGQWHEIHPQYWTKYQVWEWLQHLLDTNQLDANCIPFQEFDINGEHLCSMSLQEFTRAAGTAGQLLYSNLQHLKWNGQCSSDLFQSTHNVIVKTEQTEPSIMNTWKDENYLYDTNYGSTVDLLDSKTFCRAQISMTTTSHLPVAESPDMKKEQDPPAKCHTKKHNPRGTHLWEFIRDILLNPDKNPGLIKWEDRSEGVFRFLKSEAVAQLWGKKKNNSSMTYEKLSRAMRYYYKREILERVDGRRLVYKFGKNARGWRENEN
In outline:
as §1

For assay [5], the target named is SPI1 (Homo sapiens, UniProt P17947 1-270). The gist of the method:
as §1

The target in assay [6] is SPIB (Homo sapiens, UniProt Q01892 1-262). The gist of the method:
as §1

Assay [7] addresses T5, ELK3 (Homo sapiens, UniProt P41970 1-407).
T5 sequence: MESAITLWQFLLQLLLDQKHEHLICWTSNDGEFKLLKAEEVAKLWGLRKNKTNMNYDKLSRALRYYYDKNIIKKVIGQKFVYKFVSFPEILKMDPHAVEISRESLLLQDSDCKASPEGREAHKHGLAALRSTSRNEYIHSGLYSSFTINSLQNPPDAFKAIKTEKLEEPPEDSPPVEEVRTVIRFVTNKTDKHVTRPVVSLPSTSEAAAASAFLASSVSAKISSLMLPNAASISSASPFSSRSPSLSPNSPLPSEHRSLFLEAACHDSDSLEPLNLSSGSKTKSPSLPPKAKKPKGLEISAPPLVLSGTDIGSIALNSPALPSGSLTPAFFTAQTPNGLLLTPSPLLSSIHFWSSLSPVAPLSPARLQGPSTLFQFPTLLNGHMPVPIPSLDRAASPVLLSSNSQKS
The gist of the method:
as §1

Assay [8] has as its target ETV5 (Homo sapiens, UniProt P41161 1-510). In outline: as §1
For assay [9], the target named is T6, SPIC (Homo sapiens, UniProt Q8N5J4 1-248).
T6 sequence: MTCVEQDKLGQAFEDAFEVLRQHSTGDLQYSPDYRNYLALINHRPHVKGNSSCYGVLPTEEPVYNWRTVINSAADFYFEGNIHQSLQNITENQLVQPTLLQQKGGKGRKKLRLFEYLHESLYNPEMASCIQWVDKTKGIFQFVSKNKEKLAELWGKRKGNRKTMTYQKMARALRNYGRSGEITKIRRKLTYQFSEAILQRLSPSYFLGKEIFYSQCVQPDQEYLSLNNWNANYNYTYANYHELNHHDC
The gist of the method: as §1

For assay [10], the target named is ELF4 (Homo sapiens, UniProt Q99607 1-663). The gist of the method: as §1
In assay [11] the target is ETV1 (Homo sapiens, UniProt P50549 1-477). In outline:
as §1

For assay [12], the target named is T7, ERF (Homo sapiens, UniProt P50548 1-548).
T7 sequence: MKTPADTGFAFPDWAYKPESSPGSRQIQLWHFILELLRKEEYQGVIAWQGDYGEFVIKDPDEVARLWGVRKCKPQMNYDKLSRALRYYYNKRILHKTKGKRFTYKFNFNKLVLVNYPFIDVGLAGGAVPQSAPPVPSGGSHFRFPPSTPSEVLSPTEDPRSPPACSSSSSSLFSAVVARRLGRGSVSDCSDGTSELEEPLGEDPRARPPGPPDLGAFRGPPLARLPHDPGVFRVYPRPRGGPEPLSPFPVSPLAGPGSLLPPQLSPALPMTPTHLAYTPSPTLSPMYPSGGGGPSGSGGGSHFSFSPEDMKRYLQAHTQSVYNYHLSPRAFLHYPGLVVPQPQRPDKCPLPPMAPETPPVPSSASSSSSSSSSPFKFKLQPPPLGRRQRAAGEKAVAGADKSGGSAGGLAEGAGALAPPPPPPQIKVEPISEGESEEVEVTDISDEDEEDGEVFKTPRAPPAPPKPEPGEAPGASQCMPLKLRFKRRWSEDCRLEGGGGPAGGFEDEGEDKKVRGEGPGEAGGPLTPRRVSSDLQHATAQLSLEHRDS
In outline: as §1

Assay [13] deals with T8, ETV3L (Homo sapiens, UniProt Q6ZN32 1-361).
T8 sequence: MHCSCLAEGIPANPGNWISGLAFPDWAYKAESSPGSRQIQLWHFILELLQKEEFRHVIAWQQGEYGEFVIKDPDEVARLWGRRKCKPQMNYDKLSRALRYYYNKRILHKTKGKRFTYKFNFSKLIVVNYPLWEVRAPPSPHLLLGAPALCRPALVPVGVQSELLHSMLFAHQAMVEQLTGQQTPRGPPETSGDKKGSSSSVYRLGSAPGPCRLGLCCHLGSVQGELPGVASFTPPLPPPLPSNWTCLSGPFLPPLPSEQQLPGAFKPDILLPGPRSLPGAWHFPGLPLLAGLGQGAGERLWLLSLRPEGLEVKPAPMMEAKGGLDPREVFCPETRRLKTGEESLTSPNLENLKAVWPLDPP
The gist of the method:
as §1

Assay [14] deals with T9, ETV3 (Homo sapiens, UniProt P41162-2 1-143).
T9 sequence: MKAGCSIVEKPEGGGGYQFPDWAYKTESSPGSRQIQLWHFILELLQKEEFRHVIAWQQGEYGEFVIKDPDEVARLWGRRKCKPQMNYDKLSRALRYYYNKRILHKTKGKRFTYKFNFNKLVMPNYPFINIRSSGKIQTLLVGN
The gist of the method:
as §1

Assay [15] concerns the target ETV6 (Homo sapiens, UniProt P41212 1-452). In outline: as §1

Chain of ETV5 (P41161 whole entry): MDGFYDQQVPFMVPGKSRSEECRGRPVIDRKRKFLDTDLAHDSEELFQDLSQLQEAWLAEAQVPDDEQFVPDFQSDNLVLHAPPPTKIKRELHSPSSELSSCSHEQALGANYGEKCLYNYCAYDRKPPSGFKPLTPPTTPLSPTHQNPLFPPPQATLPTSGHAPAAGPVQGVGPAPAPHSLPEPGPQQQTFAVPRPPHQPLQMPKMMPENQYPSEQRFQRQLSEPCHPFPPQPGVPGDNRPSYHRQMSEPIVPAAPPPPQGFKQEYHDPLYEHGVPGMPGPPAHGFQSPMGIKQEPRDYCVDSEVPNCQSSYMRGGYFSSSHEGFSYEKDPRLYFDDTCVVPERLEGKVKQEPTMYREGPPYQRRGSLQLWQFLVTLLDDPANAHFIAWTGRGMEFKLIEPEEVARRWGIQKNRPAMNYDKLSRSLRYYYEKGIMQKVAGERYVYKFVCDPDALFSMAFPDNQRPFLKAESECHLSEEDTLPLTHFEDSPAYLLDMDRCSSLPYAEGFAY
Chain of SPIB (Q01892 whole entry): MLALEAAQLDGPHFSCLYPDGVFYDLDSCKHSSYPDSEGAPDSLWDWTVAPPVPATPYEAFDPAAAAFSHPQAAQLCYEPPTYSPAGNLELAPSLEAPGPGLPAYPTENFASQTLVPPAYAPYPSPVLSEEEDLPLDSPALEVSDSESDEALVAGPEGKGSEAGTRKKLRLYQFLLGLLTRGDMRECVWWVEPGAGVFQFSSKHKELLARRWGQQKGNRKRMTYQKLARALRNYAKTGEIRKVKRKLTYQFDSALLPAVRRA
Chain of ELF4 (Q99607 whole entry): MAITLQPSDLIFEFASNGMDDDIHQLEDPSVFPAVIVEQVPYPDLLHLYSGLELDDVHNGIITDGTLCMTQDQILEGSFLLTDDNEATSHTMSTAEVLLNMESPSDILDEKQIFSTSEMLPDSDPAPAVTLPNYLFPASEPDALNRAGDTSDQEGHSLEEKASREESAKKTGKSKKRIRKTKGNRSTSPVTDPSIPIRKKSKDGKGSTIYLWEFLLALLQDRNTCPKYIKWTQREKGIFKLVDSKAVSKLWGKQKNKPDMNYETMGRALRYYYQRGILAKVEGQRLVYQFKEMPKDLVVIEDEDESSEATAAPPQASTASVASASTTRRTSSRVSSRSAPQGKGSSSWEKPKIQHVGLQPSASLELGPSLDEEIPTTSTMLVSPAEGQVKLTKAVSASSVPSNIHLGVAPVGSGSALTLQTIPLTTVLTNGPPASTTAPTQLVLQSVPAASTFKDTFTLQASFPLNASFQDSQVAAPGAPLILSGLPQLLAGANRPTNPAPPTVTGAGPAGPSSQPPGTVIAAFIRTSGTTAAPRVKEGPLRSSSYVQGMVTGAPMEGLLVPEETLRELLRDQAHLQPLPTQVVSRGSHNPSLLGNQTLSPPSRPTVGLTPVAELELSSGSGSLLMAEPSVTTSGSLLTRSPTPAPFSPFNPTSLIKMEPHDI
Chain of ETV1 (P50549 whole entry): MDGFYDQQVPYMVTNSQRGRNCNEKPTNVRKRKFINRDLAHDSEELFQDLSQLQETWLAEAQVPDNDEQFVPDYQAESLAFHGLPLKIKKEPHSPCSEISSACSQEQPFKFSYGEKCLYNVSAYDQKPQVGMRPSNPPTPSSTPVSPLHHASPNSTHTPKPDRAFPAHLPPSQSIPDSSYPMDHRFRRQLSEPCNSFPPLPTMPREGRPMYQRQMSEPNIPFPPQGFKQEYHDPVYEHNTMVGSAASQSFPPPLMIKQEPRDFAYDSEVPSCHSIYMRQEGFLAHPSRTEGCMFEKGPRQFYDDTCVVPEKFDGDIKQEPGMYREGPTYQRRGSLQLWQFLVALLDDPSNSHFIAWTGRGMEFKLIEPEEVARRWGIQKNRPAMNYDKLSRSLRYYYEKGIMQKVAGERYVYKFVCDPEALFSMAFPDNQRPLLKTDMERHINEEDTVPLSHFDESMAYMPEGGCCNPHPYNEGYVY
Chain of ETV6 (P41212 whole entry): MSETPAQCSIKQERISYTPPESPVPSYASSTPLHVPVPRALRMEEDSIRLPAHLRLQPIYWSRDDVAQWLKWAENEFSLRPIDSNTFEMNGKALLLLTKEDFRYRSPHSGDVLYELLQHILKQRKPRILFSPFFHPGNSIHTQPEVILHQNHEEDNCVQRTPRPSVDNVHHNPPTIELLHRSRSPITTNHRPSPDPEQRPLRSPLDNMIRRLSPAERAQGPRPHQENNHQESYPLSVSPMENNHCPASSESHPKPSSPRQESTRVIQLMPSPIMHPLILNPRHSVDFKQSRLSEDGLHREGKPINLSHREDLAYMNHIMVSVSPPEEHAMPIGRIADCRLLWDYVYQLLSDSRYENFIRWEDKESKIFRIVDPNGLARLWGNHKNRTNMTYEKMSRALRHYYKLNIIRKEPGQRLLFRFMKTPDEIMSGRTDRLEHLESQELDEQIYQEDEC

As to GCGCGC, the binding signal was 1 fold enrichment (6-mer frequency, TF over GST control) in assay [1]; 1.11 fold enrichment (6-mer frequency, TF over GST control) in [2]; 1.05 fold enrichment (6-mer frequency, TF over GST control) in assay [3]; 1.06 fold enrichment (6-mer frequency, TF over GST control) in [4]; 1.05 fold enrichment (6-mer frequency, TF over GST control) in assay [5]; 1.18 fold enrichment (6-mer frequency, TF over GST control) in assay [6]. Further, the binding signal in [7] is 1.01 fold enrichment (6-mer frequency, TF over GST control); in [8], 1.08 fold enrichment (6-mer frequency, TF over GST control); in assay [9], 1.15 fold enrichment (6-mer frequency, TF over GST control); in assay [10], 1.08 fold enrichment (6-mer frequency, TF over GST control); in assay [11], 1.09 fold enrichment (6-mer frequency, TF over GST control); in assay [12] it was 1.22 fold enrichment (6-mer frequency, TF over GST control). The binding signal in assay [13] was 1 fold enrichment (6-mer frequency, TF over GST control); in [14], 1.02 fold enrichment (6-mer frequency, TF over GST control); in assay [15], 1.03 fold enrichment (6-mer frequency, TF over GST control).
